Among the data in PubChem BioAssay AID743263 (The Scripps Research Institute Molecular Screening Center, 2014) are inhibition values, retold here.

The campaign covered roughly 1,100 compounds. About 250 (23%) were called active. Cut-off read from the data, not from the text of the source: active = inhibition above about 25%; inactive = the rest. Only a sample is shown.

In this experiment the target is Tyrosyl-DNA phosphodiesterase 2 (Homo sapiens) (UniProt O95551). The experiment is described as follows: blockers of TDP2 phosphodiesterase activity – biochemical, epi absorbance, recombinant enzyme, confirmation (AID 743263).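 Note: 0% = vehicle with enzyme and 100% = no enzyme buffer only.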 Conditions: recombinant human TDP2, absorbance read-out; at 12.8 µM; stronger effect = higher value.
Sequence of Tyrosyl-DNA phosphodiesterase 2 (Homo sapiens) (O95551 whole entry, looked up): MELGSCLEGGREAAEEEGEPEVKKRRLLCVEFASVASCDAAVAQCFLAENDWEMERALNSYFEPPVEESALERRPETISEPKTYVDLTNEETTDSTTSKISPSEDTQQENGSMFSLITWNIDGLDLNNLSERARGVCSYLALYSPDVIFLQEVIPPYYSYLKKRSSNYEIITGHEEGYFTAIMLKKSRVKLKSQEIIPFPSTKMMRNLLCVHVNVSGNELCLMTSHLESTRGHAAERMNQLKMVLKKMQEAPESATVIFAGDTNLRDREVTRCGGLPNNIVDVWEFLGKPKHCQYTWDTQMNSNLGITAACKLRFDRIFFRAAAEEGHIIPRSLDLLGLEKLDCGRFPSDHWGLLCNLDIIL
Turning to `O=C(NC1=CC(=O)c2ccccc2C1=O)c1ccccc1`, the inhibition was 60.1% (active). Regarding `O=Cc1cn(-c2ccccc2)nc1-c1ccccn1`, the inhibition is 2.54% (inactive). Take `O=C(OCC(=O)N1CCN(c2ccccc2)CC1)c1ccc([N+](=O)[O-])s1`: the inhibition was 10.4% (inactive). Under `COc1cc(OC)cc(C(=O)OCC(=O)Nc2sccc2C(N)=O)c1` stands -2.14% (inactive).

Take `CC(=O)c1ccc(S(=O)(=O)N2CCC3(CC2)OCCO3)cc1`: the inhibition is -6.04% (inactive). For the compound `Oc1ccc(N=Cc2sc3ccccc3c2Cl)cc1`, the inhibition was 71.6% (active).

Consider `Cc1ccc(S(=O)(=O)N2CCC(C(=O)NCCC3=CCCCC3)CC2)cc1C`, for which the inhibition was -3.83% (inactive). `Cn1nc(N)c2ncc(C(Cl)(Cl)Cl)nc21`: the inhibition is 2.05% (inactive).

On to `Clc1ccc(C2=CSC3=Nc4cccc5cccc(c45)N23)cc1`, for which the inhibition was 55% (active). As for `O=S(=O)(Nc1ccc(O)c2ccccc12)c1ccc(OC(F)(F)F)cc1`, the inhibition is 15.5% (inactive). Take `Nn1cnnc1N/N=C/c1cc([N+](=O)[O-])c(Cl)cc1Cl`: the inhibition is -5.21% (inactive).

As to `CCN(CC)CCCC(C)n1c2nc(=O)[nH]c(=O)c-2nc2cc(Cl)ccc21` (stereo not drawn), the inhibition is 52.2% (active). Under `COc1ccccc1CN1CCN(C(c2ccccc2)c2ccccc2)CC1` stands 3.64% (inactive); under `CN(C)c1ccc(N/C=C/C(=O)C(F)(F)F)cc1`, -9.4% (inactive). On to `Oc1ccc(N=Cc2c(O)ccc3ccccc23)cc1`, for which the inhibition was 52.7% (active).

On to `CCOC(=O)c1ccc(NC2Nc3cc(C)nn3S2)cc1` (stereo not drawn), for which the inhibition was 7.05% (inactive). Take `Cc1cc(C)c(OCCN2CC(C)OC(C)C2)c(Br)c1` (stereo not drawn): the inhibition was -5.14% (inactive). For the compound `O=c1oc2ccccc2c(CNc2ccccc2)c1[N+](=O)[O-]`, the inhibition is 11.7% (inactive). As to `CCc1ccccc1NC(=S)Nc1cc(OC)c(NC(=O)C(C)C)cc1OC`, the inhibition is 2.01% (inactive). Under `Cc1[nH][nH]c(=O)c1C(c1ccc(-c2ccc(Cl)cc2)o1)c1c(C)[nH][nH]c1=O` stands 20.6% (inactive); under `NC1=CC(=O)C(=O)c2cccnc21`, 65.8% (active); under `COCCN1C=C2C(=O)C(C)(OC(=O)C3CCCC3)C(=O)C=C2C=C1c1ccsc1` (stereo not drawn), 12.3% (inactive). As for `Cc1nn(-c2ccccc2)c2c1C(c1ccc(F)cc1)C(C#N)=C(N)O2` (stereo not drawn), the inhibition was -4.61% (inactive). As to `O=C(NCc1ccccc1Cl)C(=O)NCC1CCCN1S(=O)(=O)c1cccs1` (stereo not drawn), the inhibition was -5.35% (inactive). In the case of `CC1=NN(c2ccc(Cl)c(C(=O)O)c2)C(=O)/C1=C/c1ccc(-c2ccccc2[N+](=O)[O-])o1`, the inhibition was -34.7% (inactive). Take `CN1c2ccc(C=O)c3c(C=O)ccc(c23)N(C)C1(C)C`: the inhibition was 21% (inactive). Under `CCOC(=O)c1ccc(Nc2cc3ccccc3c(=O)[nH]2)cc1` stands 32.7% (active); under `Cc1ccc(OCCCCc2c(C)n[nH]c2C)cc1`, 2.05% (inactive); under `COc1ccccc1C1C(C#N)=C(N)Oc2c1c(-c1ccccc1)nn2-c1ccccc1` (stereo not drawn), -0.56% (inactive). On to `CCOC(=O)N1CCC(c2cc(=O)n(-c3ccccc3)[nH]2)CC1`, for which the inhibition is 0.79% (inactive). Take `CCCCNC(=O)CCn1nc(-c2ccc(Cl)cc2)ccc1=O`: the inhibition is -5.6% (inactive).

In the case of `Nc1ccc2nn(-c3ccc(Cl)cc3)nc2c1`, the inhibition is 1.36% (inactive). As to `CCN1C(=O)c2cccc3c(N)ccc1c23`, the inhibition was 8.24% (inactive).

Regarding `COc1ccc(S(=O)(=O)/N=C2\C=C(NS(=O)(=O)c3ccccc3)C(=O)c3ccccc32)cc1`, the inhibition is 16.7% (inactive).

As to `Nc1nc(O)c(CC(=O)O)s1`, the inhibition is 4.54% (inactive). Turning to `C=CCn1c(N)c(C(=O)OCC(C)C)c2nc3ccccc3nc21`, the inhibition was 9.13% (inactive). Under `COCCNC(=O)c1ccc(S(=O)(=O)c2ccc(Cl)cc2)c(NC(C)=O)c1` stands 9.19% (inactive). For the compound `CCSc1nnc(SCC(=O)NNC(=O)c2ccccc2F)s1`, the inhibition was -14.1% (inactive).

For the compound `COc1ccc(-c2csc(Nc3ccc(O)cc3)n2)cc1`, the inhibition is 3.53% (inactive). Under `COc1ccc2c(c1)C(C)=CC(C)(C)N2C(=O)Nc1ccccc1` stands 7.25% (inactive); under `Oc1c(C=Nc2cccc3nsnc23)ccc2ccccc12`, 41.4% (active); under `CCN(CC)CCN1C(=O)C2C(C(=O)Nc3ccc(Br)cc3)C3C=CC2(O3)C1C(=O)NC1CCCCC1` (stereo not drawn), -2.2% (inactive). In the case of `CCCCCCCCc1c(O)nc(-n2[nH]c(C)c(CCO)c2=O)[nH]c1=O`, the inhibition is 27.3% (active). For the compound `Cc1ccccc1Cn1c2ccccc2c2cnn(CC(=O)NCc3ccco3)c(=O)c21`, the inhibition was -10.2% (inactive). With `CC(=O)N(C1=C(Cl)C(=O)c2ccccc2C1=O)c1ccc(C(=O)O)cc1`, the inhibition is 59.3% (active). Take `COC1=C(N2CCOCC2)C(=O)c2ccccc2C1=O`: the inhibition was 30.9% (active). As to `CC1CCCC(NC(=O)c2cc(-c3ccncc3)nc3ccccc23)C1C` (stereo not drawn), the inhibition is -1.39% (inactive). For the compound `Cc1ccc(C(=O)Nc2c(-c3ccccc3)[nH][nH]c2=O)cc1`, the inhibition was 12.1% (inactive). Regarding `COc1cc(NC(=O)COC(=O)c2ccc([N+](=O)[O-])s2)cc(OC)c1OC`, the inhibition is 35.1% (active). With `O=C(NC1CCCCC1)N1CCc2[nH]c3ccccc3c2C1`, the inhibition is 7.01% (inactive). For `O=C1Nc2ccc([N+](=O)[O-])cc2C1=Nc1cccc(CO)c1`, the inhibition is 28.1% (active). As for `Cc1ccc(Cl)cc1NC(=O)CN1CCN(S(=O)(=O)N2CCOCC2)CC1`, the inhibition is -8.33% (inactive). For the compound `COc1ccc2c(c1)c(=Cc1ccc(N(C)C)cc1)c1cc(-c3ccccc3)[n+](C)n12`, the inhibition was 9.49% (inactive). Turning to `COCCn1nnnc1C(c1cc2ccc(OC)cc2[nH]c1=O)N1CCc2ccccc2C1` (stereo not drawn), the inhibition is -0.83% (inactive).

For `CC(C)Cn1c(N)c(C(=O)NCc2cccs2)c2nc3ccccc3nc21`, the inhibition is 10.2% (inactive).

In the case of `CCOC(=O)c1c(C)[nH]c2c1-c1ccccc1C(=O)C2=O`, the inhibition was 84.2% (active). Regarding `O=C(COC(=O)Cc1c[nH]c2ccccc12)NCCc1ccccc1`, the inhibition is 4.15% (inactive). With `CCOc1ccc(C(c2c(C)[nH][nH]c2=O)c2c(C)[nH][nH]c2=O)cc1OCC`, the inhibition was 10.8% (inactive).

Usually inhibition stands for the change of the read-out against control, counted positive when it falls.
